PubChem BioAssay AID1159580 (chemical genetic matrix, 2015)
Hit rate of the full screen: of about 5,500 compounds, about 2,000 (36%) were called active. About 18% were inconclusive and are not listed. Rule as the data show it: active = normalized growth mostly below about 0.91 (no sharp cut-off); inconclusive = no clear call, values can overlap the other calls; inactive = mostly above about 0.92. Some of the results follow.

Assay: chemical genetic growth profiling, strain panel (AID 1159580);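 also: tested at 20 µM; growth read once vehicle control cultures reached saturation at 30 °C; 1 = growth at the plate median or of vehicle wells; lower values mean less growth of the strain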
Details: S. cerevisiae deletion strains, growth OD

Measured: normalized growth

C/C(=C\CO)CC[C@H](C)CCC[C@H](C)CCCC(C)C
inactive: locus YJR066W, strain TOR1, active compounds read low 0.98 | locus YJR075W, strain HOC1, active compounds read low 1.12 | locus YKL009W, strain mrt4, active compounds read low 1.09 | locus YKL160W, strain elf1, active compounds read low 0.984 | locus YKL190W, strain CNB1, active compounds read low 1.05 | locus YLR039C, strain RIC1, active compounds read low 1.16 | locus YLR058C, strain SHM2, active compounds read low 1.09 | locus YLR113W, strain HOG1, active compounds read low 0.959 | locus YLR262C, strain YPT6, active compounds read low 1.16 | locus YLR320W, strain mms22, active compounds read low 0.988 | locus YLR342W, strain FKS1 (second series), active compounds read low 1.1 | locus YLR342W, strain FKS1, active compounds read low 1.09 | locus YLR357W, strain rsc2, active compounds read low 1.1 | locus YLR371W, strain rom2, active compounds read low 1.04 | locus YLR384C, strain iki3, active compounds read low 0.978 | locus YLR418C, strain cdc73, active compounds read low 1.12 | locus YML016C, strain PPZ1, active compounds read low 1.05 | locus YMR205C, strain PFK2, active compounds read low 1.08 | locus YMR307W, strain GAS1, active compounds read low 1.1 | locus YNL067W, strain RPL9B, active compounds read low 1.08 | locus YNL183C, strain NPR1, active compounds read low 0.967 | locus YNL233W, strain BNI4, active compounds read low 1.07 | locus YNL322C, strain KRE1 (second series), active compounds read low 1.08 | locus YNL322C, strain KRE1, active compounds read low 1.07 | locus YOL006C, strain TOP1, active compounds read low 1.12 | locus YOL012C, strain htz1 1.59 | locus YOR061W, strain CKA2, active compounds read low 1.1 | locus YOR069W, strain VPS5, active compounds read low 1.05 | locus YOR080W, strain dia2, active compounds read low 0.982 | locus YOR231W, strain MKK1, active compounds read low 0.984 | locus YOR270C, strain vph1, active compounds read low 1.16 | locus YPL051W, strain arl3, active compounds read low 1.05 | locus YPL055C, strain LGE1, active compounds read low 1.05 | locus YPL256C, strain CLN2, active compounds read low 0.961 | locus YPR119W, strain clb2, active compounds read low 1.06
active: locus YKL068W, active compounds read low 1.09 [resistant] | locus YKL085W, strain MDH1 (second series), active compounds read low 1.07 [resistant] | locus YKL085W, strain MDH1, active compounds read low 1.07 [resistant] | locus YKR001C, strain vps1, active compounds read low 1.19 [resistant] | locus YKR026C, strain gcn3, active compounds read low 1.12 [resistant] | locus YKR091W, strain srl3, active compounds read low 1.12 [resistant] | locus YLL001W, strain dnm1, active compounds read low 1.13 [resistant] | locus YLL026W, active compounds read low 1.14 [resistant] | locus YLL041C, strain sdh2, active compounds read low 1.13 [resistant] | locus YLR027C, strain aat2, active compounds read low 1.12 [resistant] | locus YLR102C, strain apc9, active compounds read low 1.11 [resistant] | locus YLR221C, strain rsa3, active compounds read low 1.15 [resistant] | locus YLR258W, strain gsy2, active compounds read low 1.14 [resistant] | locus YLR262C, strain YPT6 (second series), active compounds read low 1.17 [resistant] | locus YLR268W, strain sec22, active compounds read low 1.15 [resistant] | locus YLR330W, strain CHS5, active compounds read low 1.1 [resistant] | locus YLR370C, strain arc18, active compounds read low 1.1 [resistant] | locus YML032C, strain rad52, active compounds read low 1.15 [resistant] | locus YML120C, strain ndi1, active compounds read low 1.13 [resistant] | locus YML124C, strain tub3, active compounds read low 1.12 [resistant] | locus YMR058W, strain fet3, active compounds read low 1.13 [resistant] | locus YMR078C, strain ctf18, active compounds read low 1.15 [resistant] | locus YMR125W, strain sto1, active compounds read low 1.13 [resistant] | locus YMR129W, active compounds read low 1.14 [resistant] | locus YMR223W, strain ubp8, active compounds read low 1.13 [resistant] | locus YMR231W, strain pep5, active compounds read low 1.14 [resistant] | locus YMR263W, strain SAP30, active compounds read low 1.12 [resistant] | locus YNL071W, strain lat1, active compounds read low 1.13 [resistant] | locus YNL153C, strain GIM3, active compounds read low 1.13 [resistant] | locus YNL209W, strain ssb2, active compounds read low 1.12 [resistant] | locus YNL248C, strain rpa49, active compounds read low 1.13 [resistant] | locus YNL250W, strain rad50, active compounds read low 1.13 [resistant] | locus YNL271C, strain bni1, active compounds read low 1.12 [resistant] | locus YNL298W, strain CLA4, active compounds read low 1.14 [resistant] | locus YNL307C, strain MCK1, active compounds read low 1.14 [resistant] | locus YNR049C, strain mso1, active compounds read low 1.11 [resistant] | locus YNR052C, strain pop2, active compounds read low 1.14 [resistant] | locus YOL147C, strain pex11, active compounds read low 1.12 [resistant] | locus YOR001W, strain rrp6, active compounds read low 1.15 [resistant] | locus YOR070C, strain gyp1, active compounds read low 1.08 [resistant] | locus YOR083W, strain WHI5, active compounds read low 1.14 [resistant] | locus YOR106W, strain vam3, active compounds read low 1.15 [resistant] | locus YOR136W, strain idh2, active compounds read low 1.15 [resistant] | locus YOR144C, strain elg1, active compounds read low 1.13 [resistant] | locus YOR184W, strain ser1, active compounds read low 1.15 [resistant] | locus YOR265W, strain rbl2, active compounds read low 1.14 [resistant] | locus YOR290C, strain snf2, active compounds read low 1.13 [resistant] | locus YOR316C, strain cot1, active compounds read low 1.13 [resistant] | locus YPL078C, strain atp4, active compounds read low 1.12 [resistant] | locus YPL106C, strain sse1, active compounds read low 1.15 [resistant] | locus YPL240C, strain hsp82, active compounds read low 1.12 [resistant] | locus YPR141C, strain kar3, active compounds read low 1.12 [resistant] | locus YPR163C, strain tif3, active compounds read low 1.13 [resistant] | locus YPR167C, strain met16, active compounds read low 1.09 [resistant] | strain wtn01, active compounds read low 1.12 [resistant]
